Laboratory results taken from PubChem BioAssay (EPA / NIEHS).
Results filed as inconclusive are left out. Active and inactive are the calls of the source. The calls were made as follows, unless noted: active = hit-call score of the fitted dose curve at least 0.9, where 1 is the maximum; inactive = score below 0.9.

Tests used:
[1] = CCTE_Shafer_MEA_dev_firing_rate_mean: CCTE's Neural Network Formation Assay for Mean Firing Rate, Shafer Lab (AID 2284031);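 as to AC50: curve fitted for loss of firing so AC50 reflects decreased mean firing rate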
In short: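 Rat primary cortical neurons were seeded on multielectrode arrays and treated from plating through day 12, with redosing at each feed. Spontaneous spiking was recorded four times; mean firing rate AUC was fitted downward against DMSO.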

[2] = CCTE_Shafer_MEA_dev_per_burst_spike_percent: CCTE's Neural Network Formation Assay for Percent of Spikes in a Burst, Shafer Lab (AID 2284032);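 as to AC50: fitted as a decrease in burst spike percentage below DMSO baseline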
In short: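 Rat primary cortical neurons on 16-electrode MEA wells, dosed from plating day 0 for 12 days with renewal on DIV 5 and 9; spikes-in-bursts percentage averaged over bursting electrodes, collapsed as AUC across days 5, 7, 9, 12; loss direction versus DMSO.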

[3] = CCTE_Shafer_MEA_dev_active_electrodes_number: CCTE's Neural Network Formation Assay for Number of Active Electrodes, Shafer Lab (AID 2284040; active = hit-call score of the fitted dose curve at least 0.9, where 1 is the maximum;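 as to AC50: potency for loss of active electrodes versus DMSO so lower counts are hits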)
In short: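 Primary rat cortical neurons on 16-electrode MEA wells, exposed from day 0 through day 12 with compound renewed at DIV 5 and 9 feeds. Active electrodes (mean firing ≥5 spikes/min) counted at DIV 5, 7, 9, 12; trapezoidal AUC across days, loss-of-signal versus DMSO.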

[4] = CCTE_Shafer_MEA_dev_burst_rate: CCTE's Neural Network Formation Assay for Burst Rate, Shafer Lab (AID 2284042);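 as to AC50: potency for loss of burst rate below DMSO control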
In short: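 Exposure ran continuously over 12 days of network development in rat cortical cultures, with compound refreshed during full media changes on DIV 5 and 9. Single-electrode bursts per recording time, well-mean over active electrodes, trapezoidal AUC across days 5–12, fitted downward relative to DMSO.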

[5] = CCTE_Deisenroth_AIME_384WELL_CTox_Active: Cytotoxicity Assessment (CTOX) in CCTE's 384-well Estrogen Receptor Transactivation Assay with AIME metabolic competence (metabolism positive), Deisenroth Lab (AID 2284037; active = hit-call score of the fitted dose curve at least 0.9, where 1 is the maximum;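 also: chemicals first conditioned 2 h by alginate-bound induced rat liver S9 before cells; activity means signal loss indicating cell death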)
In short: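 VM7Luc4E2 breast cells received medium pre-incubated 2 h with chemical over alginate microspheres holding induced male Sprague Dawley rat liver S9; viability read 24 h later by protease-substrate fluorescence. Loss of signal, bidirectional fit, 0.002–200 uM.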

[6] = biological target: Estrogen receptor (Homo sapiens) (UniProt P03372); assay: CCTE_Deisenroth_AIME_384WELL_LUC_Inactive: CCTE's 384-well Estrogen Receptor Transactivation Assay without AIME metabolic competence (ERTA luciferase; metabolism negative), Deisenroth Lab (AID 2284038; active = hit-call score of the fitted dose curve at least 0.9, where 1 is the maximum;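 also: hits raise estrogen receptor luciferase signal so potencies reflect agonists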)
Sequence of Estrogen receptor (Homo sapiens) (P03372 whole entry, looked up): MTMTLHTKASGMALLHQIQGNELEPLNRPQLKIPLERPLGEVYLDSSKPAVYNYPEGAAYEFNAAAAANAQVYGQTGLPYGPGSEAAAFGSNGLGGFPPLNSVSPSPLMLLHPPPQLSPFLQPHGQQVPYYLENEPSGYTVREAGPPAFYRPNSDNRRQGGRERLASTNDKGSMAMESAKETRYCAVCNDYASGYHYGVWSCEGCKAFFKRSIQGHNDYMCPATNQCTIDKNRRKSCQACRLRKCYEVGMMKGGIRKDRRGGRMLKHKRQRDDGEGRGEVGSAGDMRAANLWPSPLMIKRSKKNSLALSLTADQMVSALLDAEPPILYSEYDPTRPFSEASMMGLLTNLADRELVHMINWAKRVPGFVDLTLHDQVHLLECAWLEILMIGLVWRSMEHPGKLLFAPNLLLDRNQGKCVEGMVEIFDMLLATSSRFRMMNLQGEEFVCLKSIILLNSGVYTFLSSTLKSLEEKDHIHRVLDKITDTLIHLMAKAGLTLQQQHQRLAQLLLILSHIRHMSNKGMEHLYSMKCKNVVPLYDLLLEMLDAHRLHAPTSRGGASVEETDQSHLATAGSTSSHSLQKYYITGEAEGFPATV
In short: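 Metabolism-negative mode: chemicals (10-point, 0.002–200 uM) held 2 h with alginate-water microspheres, then conditioned medium applied to VM7Luc4E2 cells for 24 h. Luciferase induction referenced to 17beta-estradiol.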

[7] = CCTE_Deisenroth_AIME_384WELL_CTox_Inactive: Cytotoxicity Assessment (CTOX) in CCTE's 384-well Estrogen Receptor Transactivation Assay without AIME metabolic competence (metabolism negative), Deisenroth Lab (AID 2284039; active = hit-call score of the fitted dose curve at least 0.9, where 1 is the maximum;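 also: cell viability via live-cell protease substrate cleaved to fluorescent probe; cells exposed 24 h to medium preincubated 2 h with alginate-water beads without S9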)
In short: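 Fluorescent protease-substrate viability readout after 24 h exposure of VM7Luc4E2 cells to conditioned medium. Chemicals (0.002–200 uM) first sat 2 h over alginate-water beads, no S9. Data fitted bidirectionally, loss of signal meaning viability loss.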

[8] = biological target: Estrogen receptor (Homo sapiens) (UniProt P03372); assay: CCTE_Deisenroth_AIME_384WELL_LUC_Shift: CCTE's 384-well Estrogen Receptor Transactivation Assay with AIME metabolic competence data shift (ERTA luciferase; difference in metabolism positive and negative), Deisenroth Lab (AID 2284041);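 also: shift is response with S9 minus without S9 so positive means metabolism raised ER signal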
In short: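 Here, parent compounds undergo 2 h phase I metabolism by PB/BNF-induced rat S9 before 24 h transactivation in VM7Luc4E2 cells; the curve models S9-positive minus S9-negative response over a 10-point series.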

O=CC(F)(F)C(F)(F)C(F)(F)F
outcome [1]: inactive | outcome [2]: inactive | outcome [3]: inactive | outcome [4]: inactive

CCCCCCCCCCCCOC(=O)c1cc(O)c(O)c(O)c1
outcome [5]: inactive | outcome [6]: inactive | AC50 [7]: 128 µM (active) | outcome [8]: inactive

O=C(O)CCC(F)(F)C(F)(F)C(F)(F)C(F)(F)C(F)(F)F
outcome [1]: inactive | outcome [2]: inactive | outcome [4]: inactive

Cc1[nH]nc2c1N=C(c1ccccc1Cl)c1cc([N+](=O)[O-])ccc1N2
AC50 [5]: 159 µM (active) | AC50 [7]: 138 µM (active)

c1cnc2c(c1)ccc1cccnc12
AC50 [5]: 30.9 µM (active) | AC50 [7]: 15.7 µM (active)

CN(Cc1cnc2nc(N)nc(N)c2n1)c1ccc(C(=O)N[C@@H](CCC(=O)O)C(=O)O)cc1
AC50 [1]: 0.123 µM (active) | AC50 [2]: 0.0318 µM (active) | AC50 [3]: 0.0303 µM (active) | AC50 [4]: 0.0365 µM (active)

CCCCC(CC)C(=O)O (stereo not drawn)
outcome [5]: inactive | outcome [7]: inactive

O=C(OC(=O)C(F)(F)C(F)(F)F)C(F)(F)C(F)(F)F
outcome [1]: inactive | outcome [2]: inactive | outcome [3]: inactive | outcome [4]: inactive

O=S(=O)(O)c1ccccc1
outcome [5]: inactive

COC(=O)C(F)(F)C(F)(F)C(F)(F)C(F)(F)C(F)(F)F
outcome [1]: inactive | outcome [2]: inactive | outcome [4]: inactive

CN(C)CCOC(c1ccccc1)c1ccccc1
outcome [1]: inactive | AC50 [2]: 10 µM (active) | AC50 [3]: 6.36 µM (active) | outcome [4]: inactive

O=P(O)(O)CCC(F)(F)C(F)(F)C(F)(F)C(F)(F)C(F)(F)C(F)(F)F
outcome [1]: inactive | outcome [2]: inactive | outcome [4]: inactive

CC(C)[C@@H]1CC[C@@H](C)C[C@H]1O
outcome [7]: inactive

CC(O)COc1ccccc1 (stereo not drawn)
outcome [5]: inactive | outcome [7]: inactive

O=C(O)C(F)(F)OC(F)(F)C(F)(F)OC(F)(F)C(F)(F)OC(F)(F)C(F)(F)C(F)(F)C(F)(F)F
outcome [1]: inactive | outcome [2]: inactive | outcome [3]: inactive | outcome [4]: inactive
